# Only some compounds are listed: those with a hit (about 3.9% of all), similar ones and a draw of the others.
# Autofluor counter: counter-screen for toxin protease inhibitors: compound fluorescence | compound autofluorescence counterscreen, microsphere flow cytometry; active compounds read high | fluorescence intensity (test concentration not listed) | 360,000 compounds, 3.1% hits | AID 624483; in the data active = fluorescence intensity above about 16000; inconclusive = no clear call, values can overlap the other calls
# BoNT F protease: BoNT/F light chain protease inhibitors, primary screen, biochemical, flow cytometry, MLPCN library | inhibition, % at 10 µM | 360,000 compounds, 0.22% hits | Multiplex microsphere protease cleavage assay | AID 588497, 2011 | Botulinum neurotoxin type F light chain protease (Clostridium botulinum); in the data active = inhibition above about 35%, passing the limit was not always enough; inconclusive = no clear call, values can overlap the other calls
# Anthrax LF prot: Bacillus anthracis LF protease inhibitors, primary screen, biochemical, multiplex microsphere, MLPCN library; multiplex microsphere protease cleavage assay; inhibition, % at 10 µM; 360,000 compounds, 0.12% hits
# Target sequence (P15917 whole entry, looked up): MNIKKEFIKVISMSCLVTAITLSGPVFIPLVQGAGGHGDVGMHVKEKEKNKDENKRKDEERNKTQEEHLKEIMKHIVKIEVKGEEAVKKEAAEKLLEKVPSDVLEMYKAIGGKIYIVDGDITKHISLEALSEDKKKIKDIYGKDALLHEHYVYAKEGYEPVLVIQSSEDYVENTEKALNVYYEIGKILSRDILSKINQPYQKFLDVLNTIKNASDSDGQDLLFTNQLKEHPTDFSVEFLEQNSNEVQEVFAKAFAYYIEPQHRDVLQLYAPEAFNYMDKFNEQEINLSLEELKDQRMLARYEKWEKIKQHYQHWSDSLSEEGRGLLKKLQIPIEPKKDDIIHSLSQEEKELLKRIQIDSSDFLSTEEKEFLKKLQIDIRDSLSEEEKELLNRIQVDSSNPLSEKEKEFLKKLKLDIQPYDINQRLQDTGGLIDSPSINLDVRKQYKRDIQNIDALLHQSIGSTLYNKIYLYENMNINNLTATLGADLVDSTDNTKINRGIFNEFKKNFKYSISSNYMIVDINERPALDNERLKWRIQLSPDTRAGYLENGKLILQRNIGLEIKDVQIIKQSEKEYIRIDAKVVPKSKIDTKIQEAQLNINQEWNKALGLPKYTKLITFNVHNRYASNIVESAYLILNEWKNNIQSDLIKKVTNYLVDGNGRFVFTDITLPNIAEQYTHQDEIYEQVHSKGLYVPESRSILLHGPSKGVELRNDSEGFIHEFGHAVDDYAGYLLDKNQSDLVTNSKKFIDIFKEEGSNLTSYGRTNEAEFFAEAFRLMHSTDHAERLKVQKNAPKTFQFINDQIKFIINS
# BoNT-A LC inh2: BoNT/A light chain protease inhibitors, primary screen, biochemical, flow cytometry, MLPCN library; Botulinum neurotoxin type A light chain protease (Clostridium botulinum A str. ATCC 3502); multiplex microsphere protease substrate cleavage; inhibition, % at 10 µM; 360,000 compounds, 0.17% hits
# CCHFV vOTU inh: CCHFV vOTU protease inhibitors, primary screen, biochemical, Pep-AMC substrate, fluorescence; Crimean-Congo hemorrhagic fever virus L polyprotein viral ovarian tumor (vOTU) protease …; inhibition, % at 11.5 µM; 370,000 compounds, 0.55% hits; in the data active = inhibition above about 30%
# SARS 3CLpro inh: SARS-CoV 3CLpro protease inhibitors, primary screen, biochemical, quenched FRET. AID 1706, 2009. Replicase polyprotein 1ab (Severe acute respiratory syndrome coronavirus), P0C6X7. recombinant SARS-CoV 3CLpro, quenched FRET peptide cleavage. 290,000 compounds, 0.14% hits. inhibition, % at 6 µM; in the data active = inhibition above about 12%
# Numbers stand for hits; – = inactive; ? = inconclusive; · = no result shown. Rule as the data show it, unless noted: active = inhibition above about 30%; inconclusive = no clear call, values can overlap the other calls; inactive = below that.
SMILES,Autofluor counter,BoNT F protease,Anthrax LF prot,BoNT-A LC inh2,CCHFV vOTU inh,SARS 3CLpro inh
C[C@@H]1ON(C)[C@H]2C[C@H]3c4[nH]c5cccc(-c6cccc(F)c6)c5c4CCN3C(=O)[C@@H]12,·,·,·,·,–,·
CCCC[C@H]1C2CC(OC(=O)Nc3ccc4c(c3)OCO4)C(C2)[C@H]2CCCCN21 (stereo partly specified),·,·,·,·,–,·
O=C(OCC1OC(n2cnc3c(N(C(=O)c4ccccc4)C(=O)c4ccccc4)ncnc32)C(O)C1F)c1ccccc1 (stereo unspecified),24792,–,–,–,·,–
C=CCNC(=S)N/N=C(\C)c1ccccn1,16885,–,–,–,–,–
O=C(Nc1c(F)cc(F)cc1Br)c1ccco1,–,–,–,?,·,–
COc1ccc(C(=O)N2CCC(C(=O)Nc3ccccc3OC)CC2)cc1,22688,–,–,?,–,–
COC(=O)[C@@]12CCCCC3=C1N(CCC3)C(=O)[C@H]2CC(=O)N1CCN(C(=O)c2ccco2)CC1,·,·,·,·,–,·
Cc1c(OCC(=O)OC(C)C)ccc2c3c(c(=O)oc12)CCC3,–,–,–,–,–,–
CCN(CCNC(=O)C1CCN(Cc2nc(-c3ccc(Cl)cc3)oc2C)CC1)c1ccccc1,22915,–,–,–,–,–
CCNC(=O)c1cc(Br)ccc1Cl,16959,–,–,–,–,–
CCOc1ccc(-n2c(SCC(=O)Nc3ccccc3-c3ccccc3)nnc2-c2cccs2)cc1,·,·,·,·,–,·
C=C(C)CSc1nc2nc(C)c(Br)cc2[nH]1,22023,–,–,–,–,–
COC(=O)[C@]12C[C@H](CC(=O)N3CCN(C(=O)c4ccco4)CC3)C(=O)N(Cc3cccc4ccccc34)C1=C[C@H](COCc1ccccc1)O[C@@H]2C,·,·,·,·,–,·
COC(=O)c1sccc1-c1ccc(/C=N/OC(=O)c2ccccc2)o1,20465,–,–,–,–,–
O=C(NC1(C(F)(F)F)NC(=O)N(Cc2cccnc2)C1=O)c1ccccc1 (stereo unspecified),20881,–,–,–,–,–
CC(C)(C)OC(=O)NCCc1nnc(SCC(=O)Nc2ccc(Br)cc2)o1,–,?,–,–,–,–
CC(CNC(=O)[C@@H](Cc1ccccc1)NC(=O)[C@H]1O[C@@H](n2ccc(=O)[nH]c2=O)[C@H](O)[C@@H]1O)c1ccccc1 (stereo partly specified),·,·,·,·,–,·
COc1cccc(C(=O)Nc2c(C(N)=O)oc3ccccc23)c1,–,–,–,–,–,–
Cc1ccc(NC(=O)OCC(F)(F)C(F)F)cc1NC(=O)OCC(F)(F)C(F)F,21692,–,–,?,–,–
CN1CCN(c2ccc3c(c2)Oc2ccccc2CN(Cc2cn(Cc4ccc(F)cc4)nn2)S3(=O)=O)CC1,·,·,·,·,–,·
CC1(C)CC(=O)C=C(NNC(=O)c2ccccc2O)C1,16377,–,–,–,–,–
CCOC(=O)N1CCN(C(=O)C2CC(c3ccccc3OC)=NO2)CC1 (stereo unspecified),20183,–,–,–,–,–
CC(C)(C)OC(=O)N[C@@H]1C=CC(=O)C1,·,·,·,·,–,·
Cc1ccccc1C(=O)N1CCC[C@@H]1C(=O)N1CCC[C@H]1C(=O)NCc1ccccc1,·,·,·,·,–,·
COc1ccc(C(=O)Nn2c(C)nc3ccccc3c2=O)cc1,–,?,–,–,–,–
SMILES,Autofluor counter,BoNT F protease,Anthrax LF prot,BoNT-A LC inh2,CCHFV vOTU inh,SARS 3CLpro inh
O=C1C2C3C=CC(C3)C2C(=O)N1c1ccccc1 (stereo unspecified),22433,–,–,?,–,–
CCC(=O)Nc1ccc(N2CCN(Cc3ccccc3)CC2)cc1,·,·,·,·,–,–
CN(C)c1ccc(NC(=O)c2sc(SCC(=O)Nc3ccc(Br)cc3)nc2N)cc1,–,–,–,–,–,–
COc1ccc(NC(=O)c2cccc(OC(F)F)c2)cc1Cl,23117,–,–,?,–,–
Cc1ccc(C2C(=O)N(C3CCCC3)CC(=O)N2CC2COc3ccccc3O2)cc1 (stereo unspecified),19758,–,–,–,–,–
C=CCN1C(=O)[C@@H](CC(=O)NCCCN2CCCC2=O)[C@]2(C(=O)OCC)CCCCC/C=C/12,·,·,·,·,–,·
O=S1(=O)c2c(NCc3ccco3)cccc2Oc2ccccc2CN1Cc1cn(Cc2ccc(F)cc2)nn1,·,·,·,·,–,·
S=C(NN=C(C1CC1)C1CC1)Nc1ccccc1,17259,–,–,–,–,–
O=C(O)CCCC(=O)Nc1nc2n(n1)C(c1ccc(F)cc1)CC(c1ccc(Cl)cc1)N2 (stereo unspecified),21330,–,–,–,–,–
CC1CCC2(CCC(=O)N2CCCOC(=O)c2ccccc2)CC1 (stereo unspecified),·,·,·,·,–,·
C[C@H](CO)N1C[C@H](C)[C@@H](CN(C)C(=O)Nc2ccccc2)OCc2cn(nn2)CCCC1=O,·,·,·,·,–,·
Cc1oc(-c2ccc(Cl)cc2)nc1CN1CCC(C(=O)NCc2cccs2)CC1,–,–,–,–,–,–
COc1cc(OC)cc(C(=O)Nc2cccc(C(C)=O)c2)c1,22501,–,–,–,–,–
Cc1[nH]c2ccccc2c1/C=N/NC(=O)c1cccc(Br)c1,–,–,–,–,·,–
CNc1ncc(C(=O)c2ccc(Cl)c(Cl)c2)s1,–,–,–,–,–,–
O=C(NCCN1CCN(c2ccccc2)CC1)c1cccc(Br)c1,23925,–,–,–,–,–
C=C1CC(C)OC(c2ccccc2OCC(O)CN2CCCCC2)C1 (stereo unspecified),21660,–,–,?,–,–
COc1cc(C2C3=C(CC(C)(C)CC3=O)Nc3c2c(=O)[nH]c(=O)n3Cc2ccccc2)ccc1O (stereo unspecified),–,–,–,–,–,–
COc1cc2c(c(OC)c1)[C@H](/C=C/c1ccccc1)[C@@H]([C@H](O)CO)OC2,·,·,·,·,–,·
CC1(C)C(C(N)=O)C(=O)NC(=O)C1C(N)=O (stereo unspecified),–,–,–,–,–,·
COc1ccc(S(=O)(=O)Nc2cccc(/C=C/C(=O)O)c2)cc1,–,–,–,–,–,–
O=C(O)C1C2C=CC(C2)C1C(=O)Nc1cccc(C(F)(F)F)c1 (stereo unspecified),–,50.4,–,–,–,–
S=c1[nH]ncn1/N=C/c1cccc(Oc2ccccc2)c1,–,–,–,–,–,–
Cc1cccc(C)c1-n1nnnc1C1c2ccccc2OCC(=O)N1Cc1ccc(F)cc1 (stereo unspecified),·,·,·,·,–,·
Cc1nc(-c2cccnc2)sc1C(=O)Nc1ccc(C(F)(F)F)cc1,22745,–,–,?,–,–
CCC(=O)N1CCc2cc(Br)c(S(=O)(=O)N3CCCC(C(=O)NC(C)(C)C)C3)cc21 (stereo unspecified),·,·,·,·,–,·
CC1CCN(c2ccc(NC(=S)NC(=O)c3ccco3)cc2)CC1,–,–,–,–,–,–
O=C(Nc1ccc(S(=O)(=O)N2CCCCCC2)cc1)c1ccc(Br)o1,21567,–,–,–,–,–
Cc1ccc(N(CC(=O)N2CCN(C3CCCCC3)CC2)S(=O)(=O)c2cccnc2)cc1,21207,–,–,?,–,–
C=CCOc1ccccc1/C=N/O,24314,–,–,?,–,–

# Compound activity (PubChem)
